15 molecules from PubChem BioAssay (NCATS) can be followed below.

In assay [1] the target is Glutathione peroxidase 1 (Homo sapiens) (UniProt P07203). Put plainly: Primary qHTS Assay for Inhibitors of Recombinant Selenoprotein Glutathione Peroxidase 1 (GPX1) (AID 1845191). Further: nearly all actives have a fitted effect of over 65% in size. Further: potency means the concentration at half of the fitted maximal effect. On activity, negative = inhibition: on the % scale 0 is the no-effect control and ±100 the full control effect. Put shortly:
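GR-coupled assay: compounds preincubated 30 min at room temperature with GPX1, then reaction started with CHP; final 10 nM GPX1, 1 mM GSH, 0.5 mM CHP, 0.5 mM NADPH, 100 nM GR, 0.01% BSA, pH 7.5 Tris buffer. NADPH fluorescence (340/450 nm) read at 0 and 15 min.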

Assay [2] deals with Phospholipid hydroperoxide glutathione peroxidase GPX4 (Homo sapiens) (UniProt P36969). Put plainly: Primary qHTS Assay for Inhibitors of Recombinant Selenoprotein Glutathione Peroxidase 4 (GPX4) (AID 1845192). Further: nearly all actives have a fitted effect of over 65% in size. Further: potency means the concentration at half of the fitted maximal effect. Put shortly: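 GR-coupled assay: recombinant GPX4 preincubated 30 min with compound at room temperature; final 200 nM GPX4, 1 mM GSH, 0.5 mM cumene hydroperoxide, 0.5 mM NADPH, 100 nM GR, 0.01% BSA, pH 7.5 Tris. NADPH fluorescence (340/450 nm) read at 0 and 15 min.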
In general terms: qHTS replaces the single test concentration by a dilution series.

Assay [3] is described as follows: qHTS drug screen for cell cycle checkpoint inhibitors in PARPi-resistant BRCA-mutant ovarian cancer cell lines. (AID 1963452; calls by dose curve; further: potency means the concentration at half of the fitted maximal effect). The conditions noted are these: PEO1/OlaR viability, CellTiter-Glo luminescence, 96 h; for Z-AUC: stronger effect = lower value. Put shortly: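 PEO1, PEO4 and PEO1/OlaR ovarian cancer cells, 600 per well, exposed 96 h at 37C to a dilution series. Viability read by CellTiter-Glo luminescence, normalized to DMSO and empty wells; activity summarized as Z-AUC.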

In assay [4] the target is Cytochrome P450 3A4 (Homo sapiens) (UniProt P08684). Put plainly: qHTS Assay for Inhibitors and Substrates of Cytochrome P450 3A4 (AID 884). Further: on the % scale 0 is the no-effect control and ±100 the full control effect; nearly all actives have a fitted effect of over 50% in size. Put shortly:
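20 nM human CYP3A4 with 25 uM Luciferin-PPXE (at KM) in 200 mM KPO4, preincubated 10 min with compound; NADPH regeneration started a 60 min RT reaction. Luciferin detected by luminescence, normalized to 57 uM ketoconazole as full inhibition.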

Assay [5] can be described thus: qHTS assay for small molecule antagonists of retinoid X receptor alpha signaling (AID 588546).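 Further: cells stimulated with 9-cis-retinoic acid as agonist; on the % scale 0 is the no-effect control and ±100 the full control effect.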 The conditions noted are these: HEK293T RXRa-UAS-bla, beta-lactamase ratio, antagonist mode; measured here: W530 green channel, cytotoxicity proxy. Put shortly:
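Beta-lactamase reporter inhibition, read as CCF4 fluorescence ratio (ex 405, em 460/530 nm) after 2 h at RT. HEK293T UAS-bla cells, 2500/well, were stimulated with 9-cis-RA at 500 or 100 nM final alongside test compound for 18 h at 37 C.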

Assay [6] in a line: qHTS assay for environmental chemicals that activate the Aryl hydrocarbon Receptor (AhR) signaling pathway (AID 651777). Further: % of control where 0% means no effect; nearly all actives have a fitted effect of over 15% in size. The conditions noted are these: 1A2-DRE human hepatoma cells, luciferase, 24 h; activation: stronger effect = higher value. Put shortly:
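Human hepatoma 1A2-DRE cells stably carrying a DRE/CYP1A2 promoter–luciferase reporter, 1,200 cells/well, exposed to compound 24 hr at 37 C. Luciferase read by One-Glo luminescence after 30 min at room temperature; increased signal marks AhR activation.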

Assay [7] addresses Peroxisome proliferator-activated receptor alpha (Homo sapiens) (UniProt Q07869). As to the kind of experiment: qHTS assay for small molecule agonists of the peroxisome proliferator-activated receptor alpha (PPARalpha) signaling pathway (AID 651778). Further: % of control where 0% means no effect. The conditions noted are these: PathHunter PPARalpha complementation, chemiluminescence, 6 h; max response: stronger effect = higher value. Put shortly: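 Enzyme-fragment complementation assay in which ligand-bound PPARalpha translocates and forms an active enzyme that generates chemiluminescence. Cells were plated overnight, exposed to compound for 6 hr at 37 C, and then given detection reagent for 60 min at room temperature.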

Assay [8] in a line: qHTS assay for small molecule agonists of the antioxidant response element (ARE) signaling pathway measured by Nrf2-dependant transcriptional activity (AID 720636; active means well fitted curve in the direction sought with a large enough effect in the repeat runs; an effect the other way counts as inactive or inconclusive; further: % of control where 0% means no effect). Put shortly:
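ARE-luc HepG2 cells carrying an Nrf2-responsive luciferase reporter, in medium with 1% dialyzed FBS, exposed to compound for 16 hr at 37 C, 5% CO2. Luminescence read 30 min after ONE-Glo addition.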

The nature of assay [9]: qHTS assay for cell viability of HEK293 cells (AID 743288). Further: on the % scale 0 is the no-effect control and ±100 the full control effect; nearly all actives have a fitted effect of over 50% in size. The conditions noted are these: ATP luminescence (CellTiter-Glo), 18 h; max response: stronger effect = lower value. Put shortly: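 Total intracellular ATP, measured with a luciferase-coupled reagent, indicates the number of viable HEK293 cells. Exposure to test chemicals lasts 18 h at 37 C in 1,536-well format at 2,000 cells/well.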

Assay [10] has as its target Luciferin 4-monooxygenase (Photinus pyralis) (UniProt P08659). As to the kind of experiment: Biochemical firefly luciferase enzyme assay for NPC (AID 624030).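 Further: purified P. pyralis luciferase at 10 nM with luciferin and ATP substrate; 0% = DMSO and -100% = full luciferase inhibition by PTC124 control; nearly all actives have a fitted effect of over 70% in size.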 Put shortly:
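Purified P. pyralis luciferase at 10 nM in 50 mM Tris Acetate (final), luminescence read within 5 minutes of enzyme addition to compounds. Activity normalised to PTC124 versus DMSO; concentration-response curves classed by r2, magnitude and activity.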

Assay [11] is described as follows: qHTS profiling for inhibitors of Plasmodium falciparum proliferation (AID 504749). Further: nearly all actives have a fitted effect of over 60% in size. Further: potency means the concentration at half of the fitted maximal effect.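 On activity, negative = inhibition: 0% = DMSO vehicle and full inhibition = artemisinin control.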 The settings on record: P. falciparum in erythrocytes, SYBR Green DNA, 72 h, at 28.7 µM (top of the series). Put shortly: (§1)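 Readout was DNA-dye fluorescence from lysed cultures, ex 485/em 535 nm. Parasitized red cells had grown 72 h with compound; data scaled between 0.29 uM artemisinin and DMSO wells and corrected using vehicle-only plates.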

For a further assay, the system named is AA1029. The assay is described as above. The conditions noted are these: P. falciparum in erythrocytes, SYBR Green DNA, 72 h; series mostly up to 28.7 µM. Put shortly: as §1
A further assay concerns ATS189. Described as above. The settings on record: P. falciparum in erythrocytes, SYBR Green DNA, 72 h; series mostly up to 28.7 µM. Put shortly: as §1
The next assay concerns ATS95. Described as above. The conditions noted are these: P. falciparum in erythrocytes, SYBR Green DNA, 72 h; series mostly up to 28.7 µM. Put shortly: as §1
The test system of a further assay is CP192. The assay is described as above. The conditions noted are these: P. falciparum in erythrocytes, SYBR Green DNA, 72 h; series mostly up to 28.7 µM. Put shortly: as §1
The next assay has as its system CP238. The assay is described as above. The conditions noted are these: P. falciparum in erythrocytes, SYBR Green DNA, 72 h; series mostly up to 28.7 µM. Put shortly: as §1
The test system of another assay is CP286. The assay is described as above. The settings on record: P. falciparum in erythrocytes, SYBR Green DNA, 72 h; series mostly up to 28.7 µM. Put shortly:
as §1

Another assay deals with CP291. The description is as above. The settings on record: P. falciparum in erythrocytes, SYBR Green DNA, 72 h; series mostly up to 28.7 µM. Put shortly: as §1
A further assay concerns DFO2036. Described as above. The settings on record: P. falciparum in erythrocytes, SYBR Green DNA, 72 h; series mostly up to 28.7 µM. Put shortly:
as §1

A further assay relates to GB4. Described as above. The settings on record: P. falciparum in erythrocytes, SYBR Green DNA, 72 h; series mostly up to 28.7 µM. Put shortly: as §1
The mark [12] stands for this setting: measured here: PEO1 parental Z-AUC.

SMILES strings stand for the structures. Where “and” joins values, the source holds several entries; their conditions need not be identical. Equal values may be shown once. Inconclusive results are not listed. Calls of active or inactive are those of the source. Unless noted, the call rests on the fitted dose curve; in most records, active means well fitted curve in the direction sought with a large enough effect; inconclusive means small, poorly fitted or top-dose-only effect, or another doubt; inactive means no such curve, though single readings can be large; an effect the other way counts as inactive or inconclusive. Where a SMILES comes first, the peptide text is derived from it. Bridges are numbered along the chain shown (N, C = ends).

Chain of Phospholipid hydroperoxide glutathione peroxidase GPX4 (Homo sapiens) (P36969 whole entry, looked up): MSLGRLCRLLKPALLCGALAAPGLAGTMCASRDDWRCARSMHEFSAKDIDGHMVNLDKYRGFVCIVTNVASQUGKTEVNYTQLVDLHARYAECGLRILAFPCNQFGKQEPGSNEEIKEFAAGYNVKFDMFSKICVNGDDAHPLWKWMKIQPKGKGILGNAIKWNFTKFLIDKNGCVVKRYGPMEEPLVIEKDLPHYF
Chain of Glutathione peroxidase 1 (Homo sapiens) (P07203 whole entry, looked up): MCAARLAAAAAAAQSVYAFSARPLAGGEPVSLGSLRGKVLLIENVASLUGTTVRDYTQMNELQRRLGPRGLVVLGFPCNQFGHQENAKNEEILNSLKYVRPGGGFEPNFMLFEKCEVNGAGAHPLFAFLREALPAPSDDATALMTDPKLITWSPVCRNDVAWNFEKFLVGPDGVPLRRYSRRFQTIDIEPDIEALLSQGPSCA
Chain of Peroxisome proliferator-activated receptor alpha (Homo sapiens) (Q07869 whole entry, looked up, the tested form may be a part): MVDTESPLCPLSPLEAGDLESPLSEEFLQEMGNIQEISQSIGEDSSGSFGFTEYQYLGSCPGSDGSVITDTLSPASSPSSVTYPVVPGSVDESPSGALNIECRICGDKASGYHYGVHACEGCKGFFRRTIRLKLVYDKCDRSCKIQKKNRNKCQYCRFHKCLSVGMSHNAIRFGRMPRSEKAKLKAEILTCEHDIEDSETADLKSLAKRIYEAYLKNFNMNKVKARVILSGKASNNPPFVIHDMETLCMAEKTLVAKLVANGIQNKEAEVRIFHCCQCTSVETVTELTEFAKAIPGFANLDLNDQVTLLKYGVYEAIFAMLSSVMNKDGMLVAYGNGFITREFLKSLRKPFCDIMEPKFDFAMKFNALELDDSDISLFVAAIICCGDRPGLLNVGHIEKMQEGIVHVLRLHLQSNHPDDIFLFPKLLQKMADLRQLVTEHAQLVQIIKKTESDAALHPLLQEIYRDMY
Chain of Cytochrome P450 3A4 (Homo sapiens) (P08684 whole entry, looked up): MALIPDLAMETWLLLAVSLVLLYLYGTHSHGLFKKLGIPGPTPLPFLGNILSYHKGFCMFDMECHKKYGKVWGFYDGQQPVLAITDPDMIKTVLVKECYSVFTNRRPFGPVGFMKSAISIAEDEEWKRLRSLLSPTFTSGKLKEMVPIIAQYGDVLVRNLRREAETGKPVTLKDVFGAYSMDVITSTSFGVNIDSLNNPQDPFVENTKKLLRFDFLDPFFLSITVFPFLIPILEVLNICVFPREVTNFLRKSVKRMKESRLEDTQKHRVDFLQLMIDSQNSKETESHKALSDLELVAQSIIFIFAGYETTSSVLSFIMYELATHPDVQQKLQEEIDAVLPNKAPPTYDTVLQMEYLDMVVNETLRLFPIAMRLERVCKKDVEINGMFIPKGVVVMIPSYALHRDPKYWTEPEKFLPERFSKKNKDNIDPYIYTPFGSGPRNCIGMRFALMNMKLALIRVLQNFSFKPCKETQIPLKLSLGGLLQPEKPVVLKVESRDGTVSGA
Chain of Luciferin 4-monooxygenase (Photinus pyralis) (P08659 whole entry, looked up): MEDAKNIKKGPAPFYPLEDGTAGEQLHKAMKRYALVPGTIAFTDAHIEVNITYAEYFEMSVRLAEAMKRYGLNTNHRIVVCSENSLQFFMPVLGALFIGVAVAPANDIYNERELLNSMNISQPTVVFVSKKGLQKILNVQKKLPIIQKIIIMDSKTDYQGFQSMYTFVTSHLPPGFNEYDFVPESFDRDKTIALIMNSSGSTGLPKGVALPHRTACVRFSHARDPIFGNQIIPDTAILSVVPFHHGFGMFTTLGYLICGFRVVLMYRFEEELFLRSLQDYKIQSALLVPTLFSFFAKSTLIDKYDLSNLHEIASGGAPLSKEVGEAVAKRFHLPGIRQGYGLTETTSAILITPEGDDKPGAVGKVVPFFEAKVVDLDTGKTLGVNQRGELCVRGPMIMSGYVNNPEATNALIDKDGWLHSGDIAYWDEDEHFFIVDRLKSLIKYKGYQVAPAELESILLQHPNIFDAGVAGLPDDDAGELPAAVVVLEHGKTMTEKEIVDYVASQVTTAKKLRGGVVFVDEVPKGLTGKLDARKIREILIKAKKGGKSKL

Regarding `O=C(Nc1ccc(-c2ccnc(Nc3ccc(N4CCOCC4)cc3)n2)cc1)[C@@H]1CCCN1`, the Potency entry in [1] and in assay [2] was “inactive” each time. For the same molecule, the Z-AUC in [3] was -0.466 (inactive); in [3] (setting [12]), 0.455; in [3] (measured here: PEO4 Z-AUC) it was 0.0561.

With `CC1=CC(O)CC(C)(C)C1/C=C/C(C)=C/C=C/C(C)=C/C=C/C=C(C)/C=C/C=C(C)/C=C/C1=C(C)CC(O)CC1(C)C` (centres undefined), in assay [1], the Potency result was “inactive”. For the same molecule, the Potency in assay [2] is 12.6 µM (active).

`C[C@@H]1NC(=O)[C@@H]2CCCN2C(=O)[C@H](CC(N)=O)NC(=O)[C@@H]2CSSC[C@H](N)C(=O)N[C@H]3CSSC[C@H](NC1=O)C(=O)N[C@@H]([C@@H](C)O)C(=O)NCC(=O)N[C@H](C(=O)N[C@@H](Cc1ccc(O)cc1)C(=O)O)CSSC[C@H](NC(=O)[C@H](Cc1ccc(O)cc1)NC(=O)[C@H](CCC(=O)O)NC3=O)C(=O)N2` (H-CCEYCCNPACTGCY-OH; disulfide 1-6, 2-10, 5-13): the Potency entry in assay [1] and in assay [2] was “inactive” throughout.

Take `CO[C@H]1C[C@H](O[C@@H]2[C@H](C)O[C@H](O[C@@H]3/C(C)=C/C[C@@H]4C[C@@H](C[C@]5(C=C[C@H](C)[C@@H](C6CCCCC6)O5)O4)OC(=O)[C@@H]4C=C(C)C(O)[C@H]5OC/C(=C\C=C\[C@@H]3C)[C@]54O)C[C@@H]2OC)O[C@@H](C)[C@@H]1O` (some centres undefined): the Potency entry in [1] and in [2] was “inactive” throughout.

For the molecule `CC1CCCC(C)N1C(=S)Nc1cccc(C(F)(F)F)c1` (centres undefined), the Potency in assay [1] is 22.7 µM (active); in assay [2], 11.2 µM (active).

For the molecule `O=C(O)c1ccccc1C(c1ccc(O)cc1)c1ccc(O)cc1`, the Potency result in assay [4], in [8], in assay [1] and in [2] was “inactive” each time. Also, the max response was -15.7% and -6.86% in [5]; 0.608% (inactive) and -3.85% (inactive) in assay [7]; -11.1% (inactive) and 2.2% (inactive) in assay [9]. In addition, the activation in assay [6] is 2.69% (inactive) and 0.36% (inactive).

In the case of `CCC(=O)O[C@@H]1[C@@H](C)O[C@@H](O[C@H]2[C@H](N(C)C)[C@@H](O)[C@H](O[C@H]3[C@@H](CC=O)C[C@@H](C)[C@@H](OC(C)=O)/C=C/C=C/C[C@@H](C)OC(=O)C[C@@H](OC(=O)CC)[C@@H]3OC)O[C@@H]2C)C[C@]1(C)OC(C)=O`, the Potency result in [1] and in assay [2] was “inactive” throughout.

As to `O=NCc1ccc([N+](=O)[O-])o1`, the Potency entry (in assay [10]; in [1]; in assay [2]; in the assay on AA1029; in the assay on ATS189; in the assay with ATS95) was “inactive” in each case. Moreover, the Potency result in the assay with CP192, with CP238, in the assay with CP286, in the assay on CP291 and in the assay with DFO2036 was “inactive” throughout. The activity, negative = inhibition in [11] (parasite line A) was -23.3% (inactive); in [11] (parasite line B), 5.01% (inactive). The Potency with GB4 was 13.5 µM (active).

On to `CCC(=O)Oc1ccc2c(c1)CC[C@@H]1[C@H]2CC[C@]2(C)[C@@H](OC(=O)CC)CC[C@@H]12`, for which the Potency entry in assay [1] and in [2] was “inactive” each time.

As to `[Mn].[O]=[Mn][OH].[O]=[Mn][OH]`, the Potency result in [1] and in [2] was “inactive” in each case.

Consider `CO/N=C(\C(=O)N[C@@H]1C(=O)N2C(C(=O)O)=C(Cn3ccc(=N)n3CCO)CS[C@H]12)c1csc(N)n1`, for which, in assay [1], the Potency is 18 µM (active). The Potency result in [2] is “inactive”.

For `CC1(C)S[C@@H]2[C@H](NC(=O)[C@H](NC(=O)N3CCNC3=O)c3ccccc3)C(=O)N2C1C(=O)O` (some centres undefined), the Potency entry in [1] and in [2] was “inactive” each time.

`CCCC(=O)Nc1ncnc2c1ncn2C1O[C@@H]2COP(=O)(O)O[C@H]2[C@H]1OC(=O)CCC` (some centres undefined): the Potency result in assay [1] and in [2] was “inactive” each time.

On to `CN(C)CCCOc1ccc(-c2ccc3ncc4c(c3c2)n(C2CCOCC2)c(=O)n4C)cn1`, for which the Potency entry in [1] and in assay [2] was “inactive” in each case. The Potency in [3] was 3.01 µM (active). The results for the Z-AUC in [3] (setting [12]) and in assay [3] (measured here: PEO4 Z-AUC) were -1.35 and -1.31, respectively.

Consider `C=Cc1c(C)c2cc3nc(c(CC(=O)N[C@@H](CC(=O)O)C(=O)O)c4nc(cc5[nH]c(cc1[nH]2)c(C)c5CC)C(C)=C4C(=O)O)[C@@H](CCC(=O)O)[C@@H]3C`, for which the Potency entry in [1] and in [2] was “inactive” throughout.
